Pf_Dd2_growth = inhibitors of Plasmodium falciparum Dd2 growth | P. falciparum Dd2 growth, SYBR Green, 72 h; hits give low values | activity change, % at 10 µM | 2.3% of 94,000 active | AID 1159554; in the data active means activity change below about -80%; inconclusive means no clear call, values can overlap the other calls
T_cruzi_growth-1 = inhibitors of T. cruzi proliferation | T. cruzi beta-gal in NIH3T3, GalScreen luminescence, 90 h | inhibition, % at 8.34 µM | 5.9% of 77,000 active | AID 624255;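 active means mean inhibition above about 93%, with at least 55% of replicates each passing it, limit read from the data, passing the limit was not always enough; inconclusive means only one of those two conditions holds; inactive means neither condition holds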
C_diff_HTS = inhibitors of Clostridium difficile growth; Clostridium difficile clinical isolate growth, OD600, 24 h; hits give low values; growth activity, negative = inhibition, % at 16 µg/mL (by protocol); 0.25% of 86,000 active; AID 1259249;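 active means mean growth activity at or below -80% and every replicate also at or below -80%; inconclusive means mean at or below -80% but some replicate above -80%; inactive means mean growth activity above -80%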;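 further: 0% = DMSO wells and -100% = levofloxacin 16 µg/mL wells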
T_cruzi_growth-2 = Trypanosoma cruzi proliferation inhibition. 72% of 5,600 active. inhibition, % at 8.35 µM. shares compounds with T_cruzi_growth-1. T. cruzi beta-gal in NIH3T3, GalScreen luminescence, 90 h;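 active means mean replicate inhibition above about 95% and at least 55% of replicates individually reaching it, limit read from the data; inconclusive means only one of the two criteria is met; inactive means neither criterion is met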
T_cruzi_growth-3 = inhibitors of T. cruzi proliferation; shares compounds with T_cruzi_growth-1; inhibition, % at 2.09 µM; T. cruzi beta-gal in NIH3T3, GalScreen luminescence, 90 h; 21% of 5,600 active;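 active means mean inhibition above about 95%, with at least 55% of replicates also reaching it, limit read from the data; inconclusive means meets just one of the two conditions; inactive means meets neither condition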;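 further: plate controls were neutral control median for no effect and positive control median for full effect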
3T3_cytotox = cytotoxicity in mouse NIH/3T3 fibroblasts; shares compounds with T_cruzi_growth-1; NIH/3T3 viability, CellTiter-Glo ATP luminescence, 90 h; cytotoxicity (signal decrease), % at 8.35 µM; 14% of 5,600 active; AID 651742;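 active means mean signal decrease across replicates above about 35% based on untreated-well scatter, with enough replicates individually passing, limit read from the data; inconclusive means no rule stated though some were filed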;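 further: 0% = median of neutral control wells and 100% = median of positive control wells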
NIH3T3_tox_2 = cytotoxicity in mouse NIH/3T3 fibroblasts; shares compounds with T_cruzi_growth-1; NIH/3T3 viability, CellTiter-Glo ATP luminescence, 90 h; 56% of 5,600 active; AID 651744; inhibition, % at 24.9 µM;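 active means mean loss of cell viability signal at or above a set limit, and enough replicates individually reaching it; inconclusive means meets only the mean limit or only the replicate share; inactive means meets neither condition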;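 further: 0% = median of neutral control wells and 100% = median of positive control wells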
* = called active by the depositor; u = inconclusive; x = no result shown; ! = not confirmed by another sample. An excerpt weighted towards active compounds, which were near 6.7% of everything screened.

SMILES Pf_Dd2_growth T_cruzi_growth-1 C_diff_HTS T_cruzi_growth-2 T_cruzi_growth-3 3T3_cytotox NIH3T3_tox_2
C[C@H]1CN([C@@H](C)CO)S(=O)(=O)c2ccc(C#Cc3ccc(F)cc3)cc2O[C@H]1CN(C)C(=O)NC1CCCC1 u 99* -14 99* 113* 2 104*
C[C@@H]1CN([C@H](C)CO)C(=O)c2cccc(NC(=O)c3nc4ccccc4s3)c2O[C@@H]1CN(C)Cc1ccc(-c2ccccc2)cc1 -48 111* -1 107* 71 4 -9
C[C@@H]1CN([C@@H](C)CO)C(=O)c2cc(NC(=O)Nc3ccc(C(F)(F)F)cc3)ccc2O[C@H]1CN(C)S(=O)(=O)c1cccs1 -8 u 1 80 48 u 57*
C[C@@H]1CN([C@@H](C)CO)C(=O)Cc2cc(NC(=O)c3ccncc3)ccc2O[C@H]1CN(C)Cc1ccc(Oc2ccccc2)cc1 -51 105* 1 105* 84 24 103*
CO[C@H]1CN(C)C(=O)c2ccc(NC(=O)c3ccc4c(c3)OCO4)cc2OC[C@@H](C)N(CCC(F)(F)F)C[C@@H]1C -46 51 x x x x x
C[C@@H]1CN([C@@H](C)CO)C(=O)c2cccc(NS(=O)(=O)c3cn(C)cn3)c2O[C@@H]1CN(C)CC1CCCCC1 6 0 1 x x x x
Cc1noc(C)c1S(=O)(=O)Nc1ccc2c(c1)C(=O)N([C@@H](C)CO)C[C@@H](C)[C@@H](CN(C)Cc1ccc3c(c1)OCO3)OCCCC[C@@H](C)O2 -72 55 2 x x x x
CO[C@H]1CN(C)C(=O)c2ccc(NC(=O)c3ccccc3F)cc2OC[C@H](C)N(C(C)=O)C[C@@H]1C -5 -10 x x x x x
CCCC#Cc1ccc([C@@H]2[C@@H](CO)N3CCCCN(S(=O)(=O)c4ccccc4C)C[C@@H]23)cc1 -32 116* 0 98* 79 17 102*
NCC[C@@H]1CC[C@@H](NC(=O)C2CCCCC2)[C@H](CO)O1 6 x 4 x x x x
C[C@@H]1CCCCO[C@H](CN(C)CC2CCCCC2)[C@@H](C)CN([C@H](C)CO)C(=O)c2cc(NS(=O)(=O)c3ccccc3)ccc2O1 14 -42 20 x x x x
COc1ccc(S(=O)(=O)N(C)C[C@@H]2Oc3c(NC(=O)Nc4cccc5ccccc45)cccc3C(=O)N([C@@H](C)CO)C[C@@H]2C)cc1 -48 109* 7 33 -16 -4 49*
CC(=O)N1[C@H](C(=O)N2CCCCC2)[C@@H](CO)[C@@H]2Cn3c(ccc(C4=CCCCC4)c3=O)[C@@H]21 6 8 0 x x x x
Cc1ccc(S(=O)(=O)N(C)C[C@@H]2Oc3ccc(NC(=O)C4CC4)cc3CC(=O)N([C@H](C)CO)C[C@@H]2C)cc1 -51 39 7 x x x x
C[C@@H]1CN([C@H](C)CO)C(=O)Cc2cc(NC(=O)Nc3ccc(F)cc3)ccc2O[C@@H]1CN(C)S(=O)(=O)c1ccc(F)cc1 -8 -29 9 x x x x
C[C@@H]1CN([C@H](C)CO)C(=O)c2cc(NS(=O)(=O)c3ccccc3)ccc2O[C@@H]1CN(C)S(=O)(=O)c1cn(C)cn1 16 -3 -12 x x x x
CO[C@@H]1CN(C)C(=O)c2cc(NC(=O)Nc3cccc(F)c3)ccc2OC[C@H](C)N(C(=O)Nc2c(C)noc2C)C[C@@H]1C -22 10 x x x x x
C[C@H](CO)N1C[C@H](C)[C@H](CN(C)C(=O)Nc2cc(F)ccc2F)Oc2cc(-c3ccc(C#N)cc3)ccc2S1(=O)=O -49 75 48 x x x x
COc1ccc2c3c(n(C)c2c1)[C@@H](CO)N(C(=O)C1CCCCC1)CC31CCN(C(=O)Nc2cccc(F)c2)CC1 30 x x x x x x
CCCN1[C@@H]2c3ccc(-c4cccnc4)c(=O)n3C[C@H]1[C@H](CO)[C@H]2C(=O)NCCc1cn(C)cn1 x 62 -1 x x x x
Cc1ccccc1-c1ccc2c(c1)O[C@@H](CN(C)Cc1ccncc1)[C@@H](C)CN([C@@H](C)CO)S2(=O)=O -61 90 2 x x x x
CS(=O)(=O)N1CC(=O)N2[C@@H](CO)[C@H](c3ccc(C#CC4CCCC4)cc3)[C@@H]2C1 12 x -4 x x x x
C[C@@H]1CCCCO[C@@H](CN(C)C(=O)C2CCCCC2)[C@H](C)CN([C@H](C)CO)C(=O)c2cc(NC(=O)Nc3ccc(C(F)(F)F)cc3)ccc2O1 -50 100 12 x x x x
COc1ccc(S(=O)(=O)Nc2cccc3c2O[C@H](CN(C)Cc2ccc(C(=O)O)cc2)[C@@H](C)CN([C@@H](C)CO)C3=O)cc1 27 -18 -1 x x x x
Cc1noc(C)c1NC(=O)Nc1ccc2c(c1)CC(=O)N([C@@H](C)CO)C[C@@H](C)[C@H](CN(C)Cc1ccc(C(=O)O)cc1)O2 16 -4 3 x x x x
SMILES Pf_Dd2_growth T_cruzi_growth-1 C_diff_HTS T_cruzi_growth-2 T_cruzi_growth-3 3T3_cytotox NIH3T3_tox_2
C[C@H]1CN([C@@H](C)CO)S(=O)(=O)c2ccc(C#Cc3ccncc3)cc2O[C@H]1CN(C)S(=O)(=O)c1ccc(F)cc1 -89* 118* 10 102* 67 u 11
C[C@@H]1CN([C@@H](C)CO)C(=O)c2cc(NS(=O)(=O)c3ccc(Cl)cc3)ccc2O[C@@H](C)CCCCO[C@H]1CN(C)C(=O)Nc1cccc2ccccc12 -77 96* -9 107* 102* -13 13
O=S(=O)(Cc1ccccc1)NCC[C@H]1CC[C@@H](NS(=O)(=O)c2ccc(F)cc2)[C@@H](CO)O1 -7 -12 -2 x x x x
C[C@@H]1CCCCO[C@H](CN(C)S(=O)(=O)c2cccs2)[C@H](C)CN([C@@H](C)CO)C(=O)c2cc(NC(=O)NC3CCCCC3)ccc2O1 -84* 100* 7 105* 35 -4 5
C[C@@H]1CCCCO[C@@H](CN(C)S(=O)(=O)c2cccs2)[C@H](C)CN([C@@H](C)CO)C(=O)c2cc(NC(=O)Nc3ccc(C(F)(F)F)cc3)ccc2O1 -52 100* -3 105* 114* 5 -8
CC(=O)N1[C@H](CO)[C@H](c2ccccc2)[C@H]1CN(CC1CCC1)C(=O)CN(C)C 0 101* -8 u 0 -23 -13
CS(=O)(=O)N1[C@H](C#N)[C@@H](c2ccc(C#CC3CC3)cc2)[C@@H]1CO -24 107* -3 100* 46 12 -1
CN(C)C(=O)c1cccc(-c2ccc3c(c2)[C@@H]2[C@@H](CCN2C(=O)c2ccccc2F)[C@@H](CO)N3)c1 -13 106* -3 100* 68 12 16
C[C@@H]1CN([C@@H](C)CO)S(=O)(=O)c2ccc(-c3ccccc3F)cc2O[C@H]1CN(C)S(C)(=O)=O -54 -57 -4 x x x x
CO[C@@H]1CN(C)C(=O)c2cc(NC(=O)Nc3cccc(F)c3)ccc2OC[C@@H](C)NC[C@@H]1C -13 -8 x x x x x
CN(C)C(=O)c1ccc(-c2ccc([C@@H]3[C@H](CO)N4CCCCN(C(=O)C5CCCC5)C[C@@H]34)cc2)cc1 -29 100* -6 87 86 8 15
C[C@H]1CN([C@@H](C)CO)C(=O)c2cc(NS(=O)(=O)c3ccccc3)ccc2O[C@H]1CN(C)S(C)(=O)=O 7 -48 5 x x x x
CC(C)NC(=O)Nc1ccc2c(c1)C(=O)N([C@H](C)CO)C[C@H](C)[C@@H](CN(C)S(=O)(=O)c1ccc(Cl)cc1)OCCCC[C@H](C)O2 -46 52 2 x x x x

Screening results deposited in PubChem by Broad Institute.
